Experimental findings from PubChem BioAssay (NCATS) are described below.

Records with an inconclusive call do not appear. The source made the active and inactive calls. Unless noted, calls follow the shape of the full dose curve.

Assay [1] in a line: qHTS for Inhibitors of the Functional Ribonucleoprotein Complex (vRNP) of Lassa (LASV) Arenavirus: LASV Primary Screen - GLuc reporter signal (AID 1347082; calls by dose curve; tested in HEK293 reporter line; also: nearly all actives have a fitted effect of over 60% in size; also: potency is read from the fitted curve at half-maximal effect; as to activity change, negative = inhibition: % is scaled to controls: 0 for no effect and ±100 for the full control effect).
The nature of assay [2]: qHTS for Inhibitors of the Functional Ribonucleoprotein Complex (vRNP) of Lassa (LASV) Arenavirus: Viability assay - alamar blue signal for LASV Primary Screen (AID 1347083; calls by dose curve; tested in HEK293 reporter line; also: nearly all actives have a fitted effect of over 80% in size; also: potency is read from the fitted curve at half-maximal effect). Background: In qHTS, concentration-response curves come from the screen itself.
The nature of assay [3]: qHTS for Inhibitors of the Functional Ribonucleoprotein Complex (vRNP) of Lymphocytic Choriomeningitis Arenaviruses (LCMV): Viability assay - alamar blue signal for LCMV Primary Screen (AID 1347085; calls by dose curve; tested in HEK293 reporter line; also: nearly all actives have a fitted effect of over 80% in size; also: potency is read from the fitted curve at half-maximal effect).
Assay [4] addresses Nucleoprotein (Lymphocytic choriomeningitis virus (strain Armstrong)) (UniProt P09992). The assay is described as follows: qHTS for Inhibitors of the Functional Ribonucleoprotein Complex (vRNP) of Lymphocytic Choriomeningitis Arenaviruses (LCMV): LCMV Primary Screen - GLuc reporter signal (AID 1347086). Also: nearly all actives have a fitted effect of over 70% in size. Also: potency is read from the fitted curve at half-maximal effect. As to activity change, negative = inhibition: % is scaled to controls: 0 for no effect and ±100 for the full control effect.
The nature of assay [5]: Cytotoxicity counterscreen for inhibitors of SARS-CoV-2 cell entry (AID 1645845). Also: nearly all actives have a fitted effect of over 50% in size. Also: potency is read from the fitted curve at half-maximal effect. In short, it runs like this: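 ATP-content luminescence (ATPLite 1step, 15 min RT) read after 48 h compound exposure of Expi293F cells stably expressing human ACE2; normalized to cells-only wells and media-only wells.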
A general note: Counterscreens check selectivity or assay interference.

A short description of assay [6]: Primary qHTS to identify inhibitors of SARS-CoV-2 cell entry (AID 1645846). Also: nearly all actives have a fitted effect of over 45% in size. Also: potency is read from the fitted curve at half-maximal effect. To be noted: activity change, negative = inhibition: at 57.1 µM (top of the series) unless noted. In short, it runs like this: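 Data are normalized to wells receiving SARS-CoV-2-S pseudoparticles and those given bald particles. Entry signal was luciferase luminescence in stable hACE2 Expi293F cells, 48 hr post-infection, after 1 hr compound pretreatment.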

Assay [7] in a line: qHTS profiling of the MIPE4 collection as inhibitors of Plasmodium falciparum (3D7) proliferation (AID 743344; call rule not given here;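 also: scaled between DMSO vehicle wells and 0.29 µM artemisinin as full inhibition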). Conditions: P. falciparum 3D7 in erythrocytes, SYBR Green DNA fluorescence, 72 h; at 28.5 µM (top of the series) unless noted. In short, it runs like this:
(§1)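 Parasite DNA was quantified by SYBR Green I fluorescence (ex 485, em 535 nm) after overnight lysis in saponin/Triton buffer at room temperature. Cultures at 0.3% parasitemia and 2.5% hematocrit were first exposed to compound for 72 h at 37 C; signals were normalised to artemisinin (0.29 uM) and vehicle wells.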

Assay [8] is described as follows: qHTS profiling of the MIPE4 collection as inhibitors of Plasmodium falciparum (DD2) proliferation (Rep 2) (AID 743346; call rule not given here). To be noted: P. falciparum Dd2 in erythrocytes, SYBR Green DNA, 72 h; at 28.5 µM (top of the series) unless noted. The essentials: as §1

Chain of Nucleoprotein (Lymphocytic choriomeningitis virus (strain Armstrong)) (P09992 whole entry, looked up): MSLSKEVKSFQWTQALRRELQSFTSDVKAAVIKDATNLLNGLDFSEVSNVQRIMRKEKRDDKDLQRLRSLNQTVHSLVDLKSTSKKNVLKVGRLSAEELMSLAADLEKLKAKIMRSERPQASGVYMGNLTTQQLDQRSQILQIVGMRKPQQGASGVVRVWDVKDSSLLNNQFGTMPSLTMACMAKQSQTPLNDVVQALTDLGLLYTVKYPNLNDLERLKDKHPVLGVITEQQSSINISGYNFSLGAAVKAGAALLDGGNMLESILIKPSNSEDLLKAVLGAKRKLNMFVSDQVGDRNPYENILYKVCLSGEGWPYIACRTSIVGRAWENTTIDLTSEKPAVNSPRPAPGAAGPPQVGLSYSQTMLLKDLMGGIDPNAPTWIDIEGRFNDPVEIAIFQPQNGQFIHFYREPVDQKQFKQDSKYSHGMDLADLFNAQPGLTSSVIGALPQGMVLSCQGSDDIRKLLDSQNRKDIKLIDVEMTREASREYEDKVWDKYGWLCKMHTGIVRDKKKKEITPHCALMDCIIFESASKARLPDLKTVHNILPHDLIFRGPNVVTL

Turning to `OCc1ccc(-c2ccc(-c3ccc(CO)s3)o2)s1`, the Potency entry in assay [1], in assay [2], in assay [3], in assay [4], in assay [5] and in assay [6] was “inactive” throughout.
`COC(=O)[C@H](c1ccccc1Cl)N1CCc2sccc2C1`: the Potency entry in assay [1], in assay [2], in assay [3], in assay [4] and in assay [5] was “inactive” throughout. For the same molecule, in assay [6], the activity change, negative = inhibition is -28.2%.
On to `Cn1cnc2c(F)c(Nc3ccc(Br)cc3F)c(C(=O)NOCCO)cc21`, for which the Potency entry in assay [1], in assay [2], in assay [3], in assay [4] and in assay [5] was “inactive” in each case. In addition, the activity change, negative = inhibition in assay [6] is -25.1%.
For `O=c1cc(-c2ccccc2)oc2cc(O)cc(O)c12`, the Potency entry in assay [1], in assay [2], in assay [3], in assay [4], in assay [5] and in assay [6] was “inactive” throughout.
On to `Cc1cc(N2CCOCC2)cc2[nH]c(-c3c(NC[C@@H](O)c4cccc(Cl)c4)cc[nH]c3=O)nc12`, for which the Potency was 3.85 µM (active) in assay [1], 0.769 µM (active) in assay [2], 0.863 µM (active) in assay [3] and 1.53 µM (active) in assay [4]. For the same molecule, the Potency entry in assay [5] is “inactive”. The activity change, negative = inhibition in assay [6] is -9.29%.
As for `NC(=O)[C@@H](CCC(F)(F)F)N(Cc1ccc(-c2ncon2)cc1F)S(=O)(=O)c1ccc(Cl)cc1`, the Potency entry in assay [1], in assay [2], in assay [3], in assay [4] and in assay [5] was “inactive” in each case. The activity change, negative = inhibition in assay [6] is -47.2%.
For the molecule `O=C1CN2Cc3c(ccc(Cl)c3Cl)N=C2N1`, the Potency result in assay [1], in assay [2], in assay [3], in assay [4], in assay [5] and in assay [6] was “inactive” each time.
Regarding `COc1nccc(-c2c(-c3ccc(F)cc3)ncn2C2CCC(O)CC2)n1` (stereo unspecified), the Potency entry in assay [1], in assay [2], in assay [3], in assay [4], in assay [5] and in assay [6] was “inactive” each time.
Take `Cn1cc(-c2ccc3ncc(Cc4ccc5ncccc5c4)n3n2)cn1`: the Potency result in assay [1], in assay [2], in assay [3], in assay [4], in assay [5] and in assay [6] was “inactive” in each case.
As to `CCOc1ccccc1N=Nc1c(C)[nH]n(-c2nc(-c3ccccc3)cs2)c1=O`, the Potency result in assay [1], in assay [2], in assay [3], in assay [4], in assay [5] and in assay [6] was “inactive” each time.
Regarding `CCOC(=O)C1=C(O)C(=O)N(Cc2ccccc2)C1`, the Potency result in assay [1], in assay [2], in assay [3], in assay [4], in assay [5] and in assay [6] was “inactive” throughout.
`Nc1nc2c(c(=O)[nH]1)N(C=O)[C@H](CNc1ccc(C(=O)N[C@@H](CCC(=O)O)C(=O)O)cc1)CN2`: the Potency result in assay [1], in assay [2], in assay [3], in assay [4], in assay [5] and in assay [6] was “inactive” in each case.
As for `O=c1ccn([C@@H]2O[C@H](CO)[C@H](O)[C@@H]2F)c(=O)[nH]1`, the Potency in assay [1] was 4.85 µM (active); in assay [2] it was 6.11 µM (active); in assay [3], 4.32 µM (active); in assay [4], 3.06 µM (active). Moreover, in assay [5], the Potency result was “inactive”. Also, the activity change, negative = inhibition in assay [6] was -22.4%.
`COc1ccc(Nc2nccc(NCCO)n2)cc1`: the Potency entry in assay [1], in assay [2], in assay [3], in assay [4], in assay [5] and in assay [6] was “inactive” in each case.
As for `COc1ccc(-c2ccc3ncc4c(c3c2)n(-c2ccc(N3CCNCC3)c(C(F)(F)F)c2)c(=O)n4C)cn1`, the Potency was 0.0022 µM (active) in assay [1], 4.47 µM (active) in assay [5] and 3.16 µM (active) in assay [6]. Further, the Potency entry in assay [2], in assay [3] and in assay [4] was “inactive” in each case.
As to `CCCCCNC(=O)N1CCC(CN(Cc2ccc(Cl)cc2)Cc2ccc([N+](=O)[O-])s2)C1` (stereo unspecified), the Potency entry in assay [1], in assay [2], in assay [3], in assay [4] and in assay [5] was “inactive” in each case. Besides, in assay [6], the activity change, negative = inhibition was -21.9%.
Regarding `COc1ccc(CC2=NN3C([C@@H](CCc4ccccc4)[C@@H](C)O)=NC(C)C3C(=O)N2)cc1OC` (stereo partly specified), the Potency entry in assay [1], in assay [2], in assay [3], in assay [4], in assay [5] and in assay [6] was “inactive” in each case.
As for `Cc1coc2c1C(=O)C(=O)c1c-2ccc2c1CCCC2(C)C`, the Potency entry in assay [1], in assay [2], in assay [3], in assay [4] and in assay [5] was “inactive” throughout. Besides, the activity change, negative = inhibition in assay [6] was -20%.
In the case of `Cc1noc(-c2ccc(CSCCC(=O)O)cc2)c1NC(=O)OC(C)c1ccccc1Cl` (stereo unspecified), the Potency result in assay [1], in assay [2], in assay [3], in assay [4] and in assay [5] was “inactive” throughout. In assay [6], the activity change, negative = inhibition is -12.6%.
In the case of `Cc1cn2cc(C(=O)N(C)CCO)cc(N[C@@H]3CCOc4cccc(C)c43)c2n1`, the Potency result in assay [1], in assay [2], in assay [3], in assay [4], in assay [5] and in assay [6] was “inactive” in each case.
Regarding `O=c1oc2cc(O)ccc2s1`, the Potency entry in assay [1], in assay [2], in assay [3], in assay [4] and in assay [5] was “inactive” throughout. The activity change, negative = inhibition in assay [6] was -12.6%.
As to `CC(C)[C@H](O)C(=O)N[C@@H](C)C(=O)N[C@@H]1C(=O)N(C)CCc2ccccc21`, the Potency entry in assay [1], in assay [2], in assay [3], in assay [4] and in assay [5] was “inactive” each time. Also, the activity change, negative = inhibition in assay [6] was 4.11%.
With `CCCCC(F)(F)[C@@]1(O)CC[C@H]2[C@H](CC(=O)[C@@H]2CCCCCCC(=O)O)O1`, the Potency result in assay [1], in assay [2], in assay [3], in assay [4], in assay [5] and in assay [6] was “inactive” each time.
`COc1ccc([C@@H]2CNC(=O)C2)cc1OC1CCCC1`: the Potency result in assay [1], in assay [4] and in assay [5] was “inactive” in each case. Besides, the Potency was 2.73 µM (active) in assay [2] and 3.43 µM (active) in assay [3]. Moreover, in assay [6], the activity change, negative = inhibition was 2.39%.
As for `CC1(COc2ccc3c(c2)ncn3-c2ccc3cccc(N4CCC(N)CC4)c3n2)COC1`, the figures for the Potency in assay [1], in assay [5] and in assay [6] were 0.0544 µM (active), 28.2 µM (active) and 10 µM (active), respectively. Moreover, the Potency entry in assay [2], in assay [3] and in assay [4] was “inactive” each time.
On to `CNC(=O)c1ccc2cc(C3(O)CCn4cncc43)ccc2c1` (stereo unspecified), for which the Potency result in assay [1], in assay [2], in assay [3], in assay [4] and in assay [5] was “inactive” throughout. Moreover, the activity change, negative = inhibition in assay [6] was -19.9%.
Take `CC(C)Nc1cc(C(F)(F)F)cc2nc(NC(=O)c3cccnc3)nn12`: the Potency result in assay [1], in assay [2], in assay [3], in assay [4] and in assay [5] was “inactive” in each case. Moreover, the activity change, negative = inhibition in assay [6] was -4.48%.
In the case of `CNC(=O)c1cc(COc2nnc(Nc3ccc(Cl)cc3)c3ccoc23)ccn1`, the Potency entry in assay [1], in assay [2], in assay [3], in assay [4] and in assay [5] was “inactive” throughout. The activity change, negative = inhibition in assay [6] was -17%.
In assay [7], `CC[C@H](C=C[C@@H](C)[C@H]1CC[C@H]2[C@@H]3CC=C4C[C@@H](O)CC[C@]4(C)[C@@H]3CC[C@]12C)C(C)C` yielded a parasite growth, % of DMSO control of 84.3% [at 9.64 µM]. Moreover, the parasite growth, % of control (lower = inhibition) in assay [8] was determined as 117% [at 9.64 µM]. In addition, the Potency result in assay [1], in assay [2], in assay [3], in assay [4], in assay [5] and in assay [6] was “inactive” each time.
